Assay outcomes as filed in PubChem BioAssay.
Many of the other results were omitted from the sample, so hits are more common in it than they were.
TTR transcr act: increases transthyretin transcription; activation, % at 16.7 µM; 1.3% of 92,000 active; SH-SY5Y TTR promoter Gaussia luciferase, luminescence; 100% = recombinant luciferase protein wells;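 active = activation above the mean of all tested compounds plus 3 SD, cut at about 9.5% in these data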;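 note: cells exposed to compounds for one day before reading; 0% = median of all test compound wells on the plate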
TTR inh HuH7: decreases TTR transcription in HuH7 cells in activator counter-screen. 4% of 1,100 active. AID 1117279. inhibition, % at 16.7 µM. HuH7 TTR promoter-Gaussia luciferase reporter, luminescence. shares compounds with TTR transcr act;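 active = average inhibition above the solvent-only control wells' mean plus 3 SD, cut at about 15% in these data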;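 note: 0% = cells with DMSO only and 100% = cells with inhibitor control FD; inhibitors lower well luminescence so higher value means more inhibition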
TTR act confirm: human TTR transcription activation, confirmation | activation, % at 16.7 µM | SHSY5Y TTR promoter Gaussia luciferase, luminescence; 100% = purified Lucia enzyme wells, no cells | 1,100 tested, under 10 active | AID 1117280 | shares compounds with TTR transcr act;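 active = mean activation above a set limit taken from the earlier primary screen, cut at about 11% in these data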;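 note: 0% = DMSO-treated cells and 100% = recombinant Lucia luciferase without cells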
Numbers without * were called inactive.

SMILES | TTR transcr act | others
CCc1nnc(NC(=O)c2cccc(S(=O)(=O)N3CCN(C(C)=O)CC3)c2)s1 | -1
O=C(Nc1ccc2c(c1)OCO2)c1cccc(F)c1 | 4
COc1cccc(NC(=O)Cn2nnc(C(=O)NCc3cccs3)c2N)c1 | -2
COc1ccc(NC(=O)COC(=O)CCc2ccc(S(=O)(=O)N3CCOCC3)cc2)cc1Cl | -2
COC1=C(Nc2ccc(OC)cc2)C(=O)C(OC)=C(Nc2ccc(OC)cc2)C1=O | 1
C#CCNC(=O)C[C@H]1C[C@@]2(C(=O)OC)C(=C[C@H](C(C)C)O[C@@H]2C2CC2)N(Cc2cccc3ccccc23)C1=O | 0
O=C(O)CCc1nn2cc(-c3ccccc3)nc2[nH]c1=O | -1
O=C(OCC#CCSc1nnc(-c2cccc3ccccc23)o1)c1ccc(OC(F)(F)F)cc1 | 1
COc1ccc(NC(=O)CSc2nc(N)c(NC(=O)c3ccccc3F)c(=O)[nH]2)cc1 | -1
O=C(CN(C(=O)OCC1c2ccccc2-c2ccccc21)[C@@H](Cc1ccccc1)C(=O)O)OCc1ccc(C(=O)NCc2ccccc2)cc1 | 12* | TTR inh HuH7=-21;TTR act confirm=2
COc1ccc(N(CC(=O)Nc2c(C)n(C)n(-c3ccccc3)c2=O)S(=O)(=O)c2ccc(F)cc2)cc1 | 0
Nc1[nH]c(C(=O)c2ccccc2)c(-c2ccc(O)cc2)c1C(=O)NCCc1c[nH]c2ccccc12 | -2
O=C(N/N=C/c1ccc(O)c(O)c1)N/N=C/c1ccc(O)c(O)c1 | 11* | TTR inh HuH7=-10;TTR act confirm=-1
COC(=O)CC[C@@H](/C=C/C(=O)OC(C)(C)C)Sc1ccc(C(C)(C)C)cc1 | 4
COc1cccc2cc3c(nc12)C[C@@H]1CCCC(=O)N2CCC[C@@]12C3 | 0
Cc1ccccc1CCN(CC(=O)NCc1ccc(F)cc1)C(=O)c1csnn1 | 0
CCCCn1c(SCC(=O)Nc2cc(C)on2)nc2cc(S(N)(=O)=O)ccc21 | 1
CC[C@@H]1/C(=C/c2ccccc2)N2C(=O)C[C@@H](c3ccccc3)N=C2N1Cc1ccc(OC)cc1OC | 1
Cc1ccc([N+](=O)[O-])cc1NC(=O)Cc1cccs1 | 0
COc1ccc(N(CC(=O)Nc2c(C)n(C)n(-c3ccccc3)c2=O)S(=O)(=O)c2ccccc2)cc1OC | 12* | TTR inh HuH7=-4;TTR act confirm=1
CCN(CC)CCNS(=O)(=O)c1ccc2[nH]cc(C(=O)O)c(=O)c2c1 | 0
CC1CC1C(=O)OCC(=O)Nc1cccc([N+](=O)[O-])c1 (centres undefined) | 12* | TTR inh HuH7=-5;TTR act confirm=0
Cc1ccc(/C=N\NC(=O)c2cncc(Br)c2)o1 | 2
CCCCNc1nc2sc3c(c2c(=O)n1-c1cccc(Cl)c1)CCN(C)C3 | 102* | TTR inh HuH7=-9;TTR act confirm=1
O=C(NCc1ccco1)c1cc(-c2ccccc2)nn1CC1CC(c2cccnc2)=NO1 (centres undefined) | 10* | TTR inh HuH7=-10;TTR act confirm=0
SMILES | TTR transcr act | others
CC(C)c1ccccc1NC(=O)CCCC(=O)O | 1
Cc1cc(C)nc(NS(=O)(=O)c2ccc(NC(=O)C3CC3)cc2)n1 | 24* | TTR inh HuH7=-21;TTR act confirm=0
Oc1ccc(CNc2cccnc2)c2cccnc12 | -1
CC(=CC(=O)c1ccccc1)c1ccccc1 | 8
C[C@@H]1CN([C@H](C)CO)C(=O)CCCn2cc(nn2)CO[C@H]1CN(C)S(=O)(=O)c1ccc(Oc2ccccc2)cc1 | 17* | TTR inh HuH7=-5;TTR act confirm=-1
Cc1cc2nc(-c3ccco3)cc(C(F)(F)F)n2n1 | -1
CCCCCCCCCCCCC(=O)CCCCC(=O)O | -1
COc1ccc(S(=O)(=O)N(C)C[C@H]2Oc3cc(Br)ccc3S(=O)(=O)N([C@H](C)CO)C[C@H]2C)cc1 | 28* | TTR inh HuH7=1;TTR act confirm=-1
Fc1cccc(Cn2ccc3ccc(-c4ccc5ccn(Cc6cccc(F)c6)c5c4)cc32)c1 | 1
CN(CC(=O)Nc1ccc(Cl)cc1)C(=O)Cn1[nH]c(=O)c2ccccc2c1=O | 7
CN(CC(=O)N1CCCCCC1)S(=O)(=O)c1ccc(Br)s1 | -2
CC(C)=CCN1CCN(Cc2ccc3nsnc3c2)CC1CCO (centres undefined) | 1
COC(=O)[C@]12C[C@H](CC(=O)NCCCCc3ccccc3)C(=O)N(Cc3ccc4c(c3)OCO4)C1=C[C@H](C(C)C)O[C@@H]2C1CC1 | 0
O=C(NCc1ccco1)O[C@H]1CC[C@@]23CCCN2C(=O)CCC[C@H]3C1 | 1
Cc1cc(C)nc(NC(=S)N2CCN(c3ccc(Cl)c(Cl)c3)CC2)c1 | -2
CC(C(=O)OCC(=O)NC1CCCC1)N1C(=O)c2ccccc2C1=O (centres undefined) | 1
CN(C)[C@H]1CCN(c2ccc3c(c2)O[C@H]2CCN(C2)S3(=O)=O)C1 | -1
CCOc1ccc(CCNC(=O)c2cc3sccc3n2Cc2ccccc2)cc1OCC | -1
Cc1cccc(C(=O)Nc2nc3ncccn3c2-c2ccc(C(F)(F)F)cc2)c1 | 0
COc1ccc(C(=O)N2CCC(=O)N(C(CO)Cc3ccccc3)CC2)cc1 (centres undefined) | 13* | TTR inh HuH7=-10;TTR act confirm=0
Cc1cc(C)n(C(=O)Cn2nc(C)c(Cl)c2C)n1 | 1
CCOC(=O)N1CCN(C(=O)C[C@H]2C[C@@]3(C(=O)OC)C(=C[C@H](C(C)C)O[C@@H]3C3CC3)N(CCc3ccc(OC)c(OC)c3)C2=O)CC1 | -2
